Assay outcomes deposited in PubChem BioAssay by National Center for Advancing Translational Sciences (NCATS).
Sampled rows, rich in hits. Any-hit rate of the full collection: about 2.4%.
D2 antagonist: D2 dopamine receptor (human) antagonism; P14416; HEK293 TREx D2 cells, calcium flux, dopamine EC80; inhibition, % at 10 µM; actives 2% (n = 340,000); AID 485344; in the data active means inhibition above about 30%; inactive means below that, where a call was filed
Target sequence (P14416 whole entry, looked up): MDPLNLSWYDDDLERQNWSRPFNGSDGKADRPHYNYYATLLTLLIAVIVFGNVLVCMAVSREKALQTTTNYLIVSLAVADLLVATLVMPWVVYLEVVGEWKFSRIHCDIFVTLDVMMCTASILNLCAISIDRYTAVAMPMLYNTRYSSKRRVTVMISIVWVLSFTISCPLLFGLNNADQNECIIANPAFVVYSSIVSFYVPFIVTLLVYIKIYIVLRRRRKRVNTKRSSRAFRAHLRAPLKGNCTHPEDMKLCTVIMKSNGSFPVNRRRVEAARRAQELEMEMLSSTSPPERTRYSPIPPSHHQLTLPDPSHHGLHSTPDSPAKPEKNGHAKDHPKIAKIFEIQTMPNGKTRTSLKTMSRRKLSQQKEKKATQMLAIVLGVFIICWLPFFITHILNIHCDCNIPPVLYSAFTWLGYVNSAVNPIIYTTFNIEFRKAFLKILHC
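HEK293 T-REx D2 cells, tet-induced, calcium dye no-wash. Cpd pintool add, 180 s kinetic, then EC80 DA, 180 s kinetic. Ca flux read.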
D2 PAM-1: positively modulates the human D2 dopamine receptor allosterically; HEK293 T-REx D2, calcium flux, EC20 dopamine potentiation; P14416; actives 0.34% (n = 340,000); potentiation, % at 10 µM;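 active means potentiation over 3 SD above the plate norm, cut at about 30% in these data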
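Tetracycline-induced Hek293 Trex D2 cells, force-coupled to calcium, loaded with no-wash calcium dye. Compound added with 180 s kinetic read for agonism, then EC20 dopamine and a further 180 s read for potentiation.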
D2 ag-1: D2 dopamine receptor (human) agonism; HEK293 T-REx D2 cells, calcium flux agonist mode; activation, % at 2 µM; actives 0.53% (n = 340,000); AID 485358;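 active means activation over 3 SD above normal in the single-dose calcium agonist read, cut at about 30% in these data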
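Agonism is scored from calcium flux in a force-coupled, inducible HEK293 cell line expressing D2, read kinetically for 180 s after compound addition against dopamine controls.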
D2 ag-2: human D2 receptor agonism in beta-arrestin assay; P14416; DiscoveRx PathHunter D2 beta-arrestin, luminescence, 90 min; 100% = 57 uM dopamine signal; activation, % (concentration not given with the values); actives 0.084% (n = 360,000); AID 624465; in the data active means activation above about 40%; inconclusive means between about 15% and that limit
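DiscoveRx PathHunter D2 beta-arrestin cells (2,100/well) attached overnight, then compound-stimulated 90 min at 37 C in HBSS/10 mM HEPES/0.1% Tween-20 buffer; beta-galactosidase complementation read by luminescence after 1 h at ambient temperature. Dopamine 57 uM final (EC100) as control.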
D2 PAM-2: positive allosteric modulators of human D2 dopamine receptor; DiscoveRx D2 beta-arrestin cells, luminescence, 90 min; 100% = 57 uM dopamine signal; potentiation, % (no concentration beside the values); actives 0.23% (n = 360,000); P14416; in the data active means potentiation above about 50%; inconclusive means mostly about 30% to 49%
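D2 cells co-treated with compound plus 50 nM dopamine (EC20) for 90 min at 37 deg C to detect potentiation. Beta-arrestin recruitment was read as enzyme-fragment luminescence after 1 h at ambient temperature. Full response was set by 57 uM dopamine.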
Large screens that a line does not name were inactive; ! = a repeat was not active.

CCN1/C(=C/C(C)=O)Sc2ccc(OC)cc21	none (no result: D2 antagonist, D2 PAM-1, D2 ag-1)
O=C(NCc1cccnc1)c1ccc(-c2ccc(Cl)cc2)o1	none
c1ccn2c(SCc3ccc4c(c3)OCCO4)nnc2c1	none
CCOP(=O)(c1ccccc1)c1nc(-c2ccc(F)cc2)oc1N1CCCCC1 (stereo not given)	D2 antagonist 31.7
COCCCNCCCCOc1ccc(C)cc1[N+](=O)[O-]	none (no result: D2 antagonist, D2 PAM-1, D2 ag-1)
CCN1CCCC1CNC(=O)c1csc2c1CCCC2 (stereo not given)	D2 antagonist 86
OC1CCN(Cc2ccc3ccccc3c2)CC1	D2 antagonist 45.6
CCSc1ccc2c(c1)N(CCCN1CCN(C)CC1)c1ccccc1S2	D2 antagonist 83
CC(NC(=O)Cn1cc2c(n1)CCCCC2)c1ccccc1 (stereo not given)	D2 antagonist 35
COC(=O)CN1C(c2ccc(OC)cc2)=Nc2ccc(Cl)cc2C1c1ccccc1 (stereo not given)	D2 antagonist 91
CCCCNC(=O)c1nn(C)c2c1CSc1ccccc1-2	none (no result: D2 antagonist, D2 ag-2, D2 PAM-2)
CC(C)C(=O)Nc1ccc(N2CCCC2)c(Cl)c1	none
CCOC(=O)c1cnn(CCOC(=O)c2ccc(F)cc2)c1NC(=O)c1ccc(F)cc1	none
CC(C)CCC(C(=O)O)C(C)CC(=O)NNC(=O)c1ccco1 (stereo not given)	none
O=C(NCc1ccccc1)C(c1ccncc1)N(C(=O)c1csnn1)c1ccccc1F (stereo not given)	none
COc1ccccc1NC(=O)c1c(C)cc(C)nc1SCC(=O)c1ccc(Cl)cc1	none (no result: D2 antagonist, D2 ag-1, D2 ag-2, D2 PAM-2)
N#Cc1ccc(Nc2ccccc2)c(N)c1	D2 antagonist 30.9
Cc1ccc(N2CC(C(=O)N3CCC(C(=O)Nc4cccc(Br)c4)CC3)CC2=O)cc1 (stereo not given)	D2 antagonist 38.7
CCCCCCCCCCCCCCCC(=O)Nc1ccn(C2OC(CO)C(O)C2O)c(=O)n1 (stereo not given)	none (no result: D2 antagonist, D2 PAM-1, D2 ag-1)
O=C(c1ccco1)N1N=C2CCCCCC2C1(O)C(F)(F)F (stereo not given)	D2 PAM-1 32.3
FC(F)(F)c1ccccc1NC(=S)NC1CCN(Cc2ccccc2)CC1	D2 antagonist 115
Cc1ccc(C(=O)CN(C(=O)c2ccc(Cl)cc2)N2C(=O)c3ccccc3C2=O)cc1	none
Nc1nc(-c2ccc(Cl)cc2)cn1N	D2 antagonist 30.2
Cc1nnsc1C(=O)Nc1ccc(S(=O)(=O)N2CCCCC2)cc1	none
O=S(=O)(CCc1nc2ccccc2s1)c1ccc(Cl)cc1	none
COC(=O)C1C(=O)NC(SC)=C(C#N)C1c1ccccc1 (stereo not given)	D2 PAM-1 34.3
COc1cc2c(cc1OC)C(=O)C(Br)CC2 (stereo not given)	D2 ag-2 46.2 (no result: D2 antagonist, D2 PAM-1, D2 ag-1)
CC(C)(C)c1cc(C(=O)NNC(=O)Nc2cccc(Cl)c2)n(Cc2ccccc2)n1	D2 antagonist 50
O=C1C=C(Nc2ccc(F)cc2)c2ccccc2C1=O	D2 PAM-2 50.5
COc1ccc(NC(=O)c2ccc3c(c2)OCO3)cc1Cl	D2 antagonist 39.3
CCN(CC)c1ccc(/C=C/C(=O)C2C(=O)C=C(C)OC2=O)cc1 (stereo not given)	D2 antagonist 50, D2 ag-1 83 (no result: D2 PAM-1)
O=C(c1ccccc1F)N1CCCc2ccccc21	D2 PAM-1 39.1
C/C(=N\NC(=O)c1c[nH]c2ccccc12)c1ccc(C)s1	none
COc1ccc(Cl)cc1NC(=O)CN(C)C(=O)c1ccc(C)s1	none
CCn1nnc2cc(C(=O)OCC(=O)N(C)Cc3cccc(F)c3)ccc21	none (no result: D2 antagonist, D2 PAM-1, D2 ag-1)
Cc1cc(C)c(C#N)c(N2CCCC2)n1	none
CCN1CCC(N2CCN(c3ccc(F)cc3)CC2)CC1	none
